According to PubChem BioAssay (NCATS):
Inconclusive results are not listed. The source made the active and inactive calls. Calls come from the whole dose curve; as a rule, active = well fitted curve in the direction sought with a large enough effect; inconclusive = small, poorly fitted or top-dose-only effect, or another doubt; inactive = no such curve, though single readings can be large; an effect the other way counts as inactive or inconclusive.

Assays:
[1] = target: Calcium and integrin-binding protein 1 (Homo sapiens) (UniProt Q99828); test: Primary qHTS for Identification of Calcium Integrin Binding Protein 1 (CIB1) Competitor (AID 1508620);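 note: GST tagged CIB1 binding a fluorescein labelled alphaIIb integrin peptide tracer; top concentration of the series differs between compounds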
How it was run: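 Fluorescence polarization competition: CIB1-GST (1 uM final) preincubated with compound 15 min at room temperature, then FITC-labeled alphaIIb peptide (100 nM final) added for another 15 min. Polarization read at Ex 480/Em 540.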

[2] = target: Rap guanine nucleotide exchange factor 3 (Homo sapiens) (UniProt O95398); test: Confirmatory qHTS for agonist of cAMP-regulated guanine nucleotide exchange factor 3 (EPAC1) (AID 1645881);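 note: EPAC1 catalysed release of BODIPY-GDP from Rap1B seen as fluorescence loss; nearly all actives have a fitted effect of over 75% in size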
[3] = target: Rap guanine nucleotide exchange factor 4 (Homo sapiens) (UniProt Q8WZA2); test: Confirmatory qHTS for agonist of cAMP-regulated guanine nucleotide exchange factor 4 (EPAC2) (AID 1645884);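 note: nucleotide exchange releases bodipy-GDP from Rap1 and this lowers its fluorescence; nearly all actives have a fitted effect of over 65% in size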
[4] = target: Rap guanine nucleotide exchange factor 4 (Homo sapiens) (UniProt Q8WZA2); test: Confirmatory qHTS for antagonist of cAMP-regulated guanine nucleotide exchange factor 4 (EPAC2) (AID 1645885); note: nearly all actives have a fitted effect of over 25% in size
[5] = target: Rap guanine nucleotide exchange factor 3 (Homo sapiens) (UniProt O95398); test: Counterscreen qHTS for antagonist of cAMP-regulated guanine nucleotide exchange factor 3 (EPAC1) (AID 1645888);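 note: fluorescence loss as bound BODIPY-GDP is released from Rap1B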
How it was run: (§1)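 Measured: fluorescence of BODIPY-GDP bound to Rap1B, which falls as exchange proceeds. Conditions include 50 uM competing GDP, 5 and 30 min reads, and a later cAMP challenge for antagonist detection.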

[6] = target: Rap guanine nucleotide exchange factor 3 (Homo sapiens) (UniProt O95398); test: Counterscreen qHTS for agonist of cAMP-regulated guanine nucleotide exchange factor 3 (EPAC1) (AID 1645889); note: nearly all actives have a fitted effect of over 40% in size
How it was run: as §1

Measured: Potency

Chain of Rap guanine nucleotide exchange factor 4 (Homo sapiens) (Q8WZA2 whole entry, looked up): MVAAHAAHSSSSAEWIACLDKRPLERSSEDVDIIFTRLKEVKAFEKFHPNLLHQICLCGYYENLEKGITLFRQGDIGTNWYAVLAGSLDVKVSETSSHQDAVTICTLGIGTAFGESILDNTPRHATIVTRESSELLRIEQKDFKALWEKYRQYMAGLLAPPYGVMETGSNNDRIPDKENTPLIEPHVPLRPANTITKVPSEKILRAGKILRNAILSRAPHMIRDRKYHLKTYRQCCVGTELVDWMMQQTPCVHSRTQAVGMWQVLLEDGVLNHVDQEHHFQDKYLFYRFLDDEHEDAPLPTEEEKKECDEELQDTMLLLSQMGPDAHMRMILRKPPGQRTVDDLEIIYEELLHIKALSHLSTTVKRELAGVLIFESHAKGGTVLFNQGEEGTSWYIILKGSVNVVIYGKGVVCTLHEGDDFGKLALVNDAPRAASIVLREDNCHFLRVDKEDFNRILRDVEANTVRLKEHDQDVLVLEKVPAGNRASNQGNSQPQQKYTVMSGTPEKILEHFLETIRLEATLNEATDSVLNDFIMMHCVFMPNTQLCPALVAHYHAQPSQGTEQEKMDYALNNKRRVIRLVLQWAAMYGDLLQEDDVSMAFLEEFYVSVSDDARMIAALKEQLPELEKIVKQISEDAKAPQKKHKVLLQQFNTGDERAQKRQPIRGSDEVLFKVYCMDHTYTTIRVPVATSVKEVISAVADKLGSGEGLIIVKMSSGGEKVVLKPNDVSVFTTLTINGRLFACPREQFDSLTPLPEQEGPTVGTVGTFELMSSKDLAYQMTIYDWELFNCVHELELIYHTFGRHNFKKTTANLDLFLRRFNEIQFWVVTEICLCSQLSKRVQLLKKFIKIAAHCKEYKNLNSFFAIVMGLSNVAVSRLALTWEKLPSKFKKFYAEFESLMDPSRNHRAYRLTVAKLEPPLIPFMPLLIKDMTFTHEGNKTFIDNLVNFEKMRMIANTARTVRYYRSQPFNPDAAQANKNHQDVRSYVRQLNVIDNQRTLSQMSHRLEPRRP
Chain of Rap guanine nucleotide exchange factor 3 (Homo sapiens) (O95398 whole entry, looked up): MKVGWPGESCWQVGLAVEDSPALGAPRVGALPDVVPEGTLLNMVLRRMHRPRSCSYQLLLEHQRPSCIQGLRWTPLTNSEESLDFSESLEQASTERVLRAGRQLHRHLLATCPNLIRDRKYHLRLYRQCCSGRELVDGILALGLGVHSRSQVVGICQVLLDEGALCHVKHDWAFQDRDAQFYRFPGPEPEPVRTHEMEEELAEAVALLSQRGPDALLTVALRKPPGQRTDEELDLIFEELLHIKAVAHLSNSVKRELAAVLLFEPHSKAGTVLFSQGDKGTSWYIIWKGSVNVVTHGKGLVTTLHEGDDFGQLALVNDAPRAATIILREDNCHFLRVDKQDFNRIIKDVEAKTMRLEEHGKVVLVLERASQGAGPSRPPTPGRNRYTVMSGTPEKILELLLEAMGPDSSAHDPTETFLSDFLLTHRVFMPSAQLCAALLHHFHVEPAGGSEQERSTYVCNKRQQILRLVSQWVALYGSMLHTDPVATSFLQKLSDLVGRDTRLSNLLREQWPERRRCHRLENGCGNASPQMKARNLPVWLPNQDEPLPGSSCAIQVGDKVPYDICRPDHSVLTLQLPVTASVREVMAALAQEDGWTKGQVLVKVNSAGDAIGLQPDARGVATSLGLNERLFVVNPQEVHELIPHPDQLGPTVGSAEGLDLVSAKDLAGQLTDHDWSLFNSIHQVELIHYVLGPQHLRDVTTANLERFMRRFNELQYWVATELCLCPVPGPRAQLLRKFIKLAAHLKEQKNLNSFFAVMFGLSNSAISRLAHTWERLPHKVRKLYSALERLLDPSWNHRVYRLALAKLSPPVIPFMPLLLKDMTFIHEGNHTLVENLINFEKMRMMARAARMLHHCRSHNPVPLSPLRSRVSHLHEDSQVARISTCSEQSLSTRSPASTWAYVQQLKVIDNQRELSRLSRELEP
Chain of Calcium and integrin-binding protein 1 (Homo sapiens) (Q99828 whole entry, looked up): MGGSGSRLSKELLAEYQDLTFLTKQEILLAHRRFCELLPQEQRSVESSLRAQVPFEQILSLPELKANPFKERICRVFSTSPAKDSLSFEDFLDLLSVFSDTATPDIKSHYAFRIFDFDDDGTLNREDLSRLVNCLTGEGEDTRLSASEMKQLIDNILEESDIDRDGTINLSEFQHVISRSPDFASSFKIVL

Nc1ncnc2c1C(c1ccccc1)c1c(ccc3ccccc13)O2 (stereo unspecified)
inactive: [1] | [2] | [3] | [4] | [5]

CCOc1ccccc1CNc1ncnc2ccc(-c3c(C)noc3C)cc12
inactive: [1] | [2] | [3] | [4] | [5] | [6]

CCN(CC)C(=O)CC(c1ccc2c(c1)OCO2)c1c(O)cc(OC)cc1OC (stereo unspecified)
inactive: [1] | [2] | [3] | [4] | [5]
